# How the values were obtained:
# Assay in all cases: SPOT peptide array binding signal intensity (averaged, normalized) (arbitrary units (background-subtracted, floor 0; scale differs between SH3 domains)); higher = stronger binding of the SH3 domain to the peptide
# [1] = target: AgAbp1
# Outline: (§1)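 E. coli BL21(DE3) was used to express GST-fused SH3 domains from four yeast species, which were then purified on glutathione Sepharose. These were incubated at 10 μg/ml in TBS-based blocking buffer overnight at 4°C on cellulose membranes carrying synthetic 15-mer peptides, in which cysteines were replaced by serines. Binding signal is the replicate average of normalized, background-subtracted spot intensity, in arbitrary units that differ between domains.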
# [2] = target: AgBbc1
# Outline: as §1
# [3] = target: AgBem1-D1
# Outline: as §1
# [4] = target: AgBzz1-D1
# Outline: as §1
# [5] = target: AgBzz1-D2
# Outline: as §1
# [6] = target: AgCyk3
# Outline: as §1
# [7] = target: AgFus1
# Outline: as §1
# [8] = target: AgHof1
# Outline: as §1
# [9] = target: AgHse1
# Outline: as §1
# [10] = target: AgLsb1
# Outline: as §1
# [11] = target: AgLsb4
# Outline: as §1
# [12] = target: AgMyo5
# Outline: as §1
# [13] = target: AgNbp2
# Outline: as §1
# [14] = target: AgRvs167
# Outline: as §1
# [15] = target: AgSho1
# Outline: as §1
# [16] = target: AgSla1-D1-D2
# Outline: as §1
# [17] = target: AgSla1-D3
# Outline: as §1
# [18] = target: CaAbp1-D1
# Outline: as §1
# [19] = target: CaAbp1-D2
# Outline: as §1
# [20] = target: CaBbc1
# Outline: as §1
# [21] = target: CaBem1-D1
# Outline: as §1
# [22] = target: CaBzz1-D1
# Outline: as §1
# [23] = target: CaBzz1-D2
# Outline: as §1
# [24] = target: CaCyk3
# Outline: as §1
# [25] = target: CaFus1
# Outline: as §1
# [26] = target: CaHof1
# Outline: as §1
# [27] = target: CaHse1
# Outline: as §1
# [28] = target: CaLsb1
# Outline: as §1
# [29] = target: CaLsb4
# Outline: as §1
# [30] = target: CaMyo5
# Outline: as §1
# [31] = target: CaNbp2
# Outline: as §1
# [32] = target: CaRvs167
# Outline: as §1
# [33] = target: CaRvs167-3
# Outline: as §1
# [34] = target: CaSho1
# Outline: as §1
# [35] = target: CaSla1-D1-D2
# Outline: as §1
# [36] = target: CaSla1-D3
# Outline: as §1
# [37] = target: ScAbp1
# Outline: as §1
# [38] = target: ScBbc1
# Outline: as §1
# [39] = target: ScBem1-D1
# Outline: as §1
# [40] = target: ScBzz1-D1
# Outline: as §1
# [41] = target: ScBzz1-D2
# Outline: as §1
# [42] = target: ScCyk3
# Outline: as §1
# [43] = target: ScFus1
# Outline: as §1
# [44] = target: ScHof1
# Outline: as §1
# [45] = target: ScHse1
# Outline: as §1
# [46] = target: ScLsb1
# Outline: as §1
# [47] = target: ScLsb2
# Outline: as §1
# [48] = target: ScLsb3
# Outline: as §1
# [49] = target: ScLsb4
# Outline: as §1
# [50] = target: ScMyo3
# Outline: as §1
# [51] = target: ScMyo5
# Outline: as §1
# [52] = target: ScNbp2
# Outline: as §1
# [53] = target: ScPex13
# Outline: as §1
# [54] = target: ScRvs167
# Outline: as §1
# [55] = target: ScSho1
# Outline: as §1
# [56] = target: ScSla1-D1-D2
# Outline: as §1
# [57] = target: ScSla1-D3
# Outline: as §1
# [58] = target: SpAbp1-D1
# Outline: as §1
# [59] = target: SpBbc1
# Outline: as §1
# [60] = target: SpBzz1-D1
# Outline: as §1
# [61] = target: SpBzz1-D2
# Outline: as §1
# [62] = target: SpCyk3
# Outline: as §1
# [63] = target: SpHof1
# Outline: as §1
# [64] = target: SpHof1-2
# Outline: as §1
# [65] = target: SpHof1-3
# Outline: as §1
# [66] = target: SpHse1
# Outline: as §1
# [67] = target: SpLsb1
# Outline: as §1
# [68] = target: SpLsb4
# Outline: as §1
# [69] = target: SpMyo1
# Outline: as §1
# [70] = target: SpNbp2
# Outline: as §1
# [71] = target: SpPex13
# Outline: as §1
# [72] = target: SpRvs167
# Outline: as §1
# [73] = target: SpSla1-D1-D2
# Outline: as §1
# [74] = target: SpSla1-D3
# Outline: as §1
binder,measurement,setting,value
RFKRHRLEFPFNESE,SPOT peptide array binding signal intensity,[1],154
same,SPOT peptide array binding signal intensity,[2],38.5
same,SPOT peptide array binding signal intensity,[3],120
same,SPOT peptide array binding signal intensity,[4],58
same,SPOT peptide array binding signal intensity,[5],71
same,SPOT peptide array binding signal intensity,[6],≤ 0
same,SPOT peptide array binding signal intensity,[7],378
same,SPOT peptide array binding signal intensity,[8],28
same,SPOT peptide array binding signal intensity,[9],929
same,SPOT peptide array binding signal intensity,[10],1.5
same,SPOT peptide array binding signal intensity,[11],78
same,SPOT peptide array binding signal intensity,[12],0.75
same,SPOT peptide array binding signal intensity,[13],37
same,SPOT peptide array binding signal intensity,[14],5.33
same,SPOT peptide array binding signal intensity,[15],46
same,SPOT peptide array binding signal intensity,[16],98
same,SPOT peptide array binding signal intensity,[17],8
same,SPOT peptide array binding signal intensity,[18],759
same,SPOT peptide array binding signal intensity,[19],598
same,SPOT peptide array binding signal intensity,[20],107
same,SPOT peptide array binding signal intensity,[21],164
same,SPOT peptide array binding signal intensity,[22],34.5
same,SPOT peptide array binding signal intensity,[23],34.8
same,SPOT peptide array binding signal intensity,[24],3
same,SPOT peptide array binding signal intensity,[25],608
same,SPOT peptide array binding signal intensity,[26],1.5
same,SPOT peptide array binding signal intensity,[27],16
same,SPOT peptide array binding signal intensity,[28],≤ 0
same,SPOT peptide array binding signal intensity,[29],31
same,SPOT peptide array binding signal intensity,[30],13.2
same,SPOT peptide array binding signal intensity,[31],342
same,SPOT peptide array binding signal intensity,[32],25.7
same,SPOT peptide array binding signal intensity,[33],211
same,SPOT peptide array binding signal intensity,[34],939
same,SPOT peptide array binding signal intensity,[35],7
same,SPOT peptide array binding signal intensity,[36],4
same,SPOT peptide array binding signal intensity,[37],236
same,SPOT peptide array binding signal intensity,[38],11.5
same,SPOT peptide array binding signal intensity,[39],52
same,SPOT peptide array binding signal intensity,[40],12
same,SPOT peptide array binding signal intensity,[41],1
same,SPOT peptide array binding signal intensity,[42],112
same,SPOT peptide array binding signal intensity,[43],286
same,SPOT peptide array binding signal intensity,[44],5.25
same,SPOT peptide array binding signal intensity,[45],1570
same,SPOT peptide array binding signal intensity,[46],36.2
same,SPOT peptide array binding signal intensity,[47],3
same,SPOT peptide array binding signal intensity,[48],80
same,SPOT peptide array binding signal intensity,[49],≤ 0
same,SPOT peptide array binding signal intensity,[50],≤ 0
same,SPOT peptide array binding signal intensity,[51],3.5
same,SPOT peptide array binding signal intensity,[52],154
same,SPOT peptide array binding signal intensity,[53],≤ 0
same,SPOT peptide array binding signal intensity,[54],25.3
same,SPOT peptide array binding signal intensity,[55],756
same,SPOT peptide array binding signal intensity,[56],358
same,SPOT peptide array binding signal intensity,[57],11.8
same,SPOT peptide array binding signal intensity,[58],419
same,SPOT peptide array binding signal intensity,[59],2.5
same,SPOT peptide array binding signal intensity,[60],127
same,SPOT peptide array binding signal intensity,[61],≤ 0
same,SPOT peptide array binding signal intensity,[62],≤ 0
same,SPOT peptide array binding signal intensity,[63],68.2
same,SPOT peptide array binding signal intensity,[64],12.2
same,SPOT peptide array binding signal intensity,[65],348
same,SPOT peptide array binding signal intensity,[66],640
same,SPOT peptide array binding signal intensity,[67],10.8
same,SPOT peptide array binding signal intensity,[68],30.5
same,SPOT peptide array binding signal intensity,[69],0.5
same,SPOT peptide array binding signal intensity,[70],298
same,SPOT peptide array binding signal intensity,[71],15
same,SPOT peptide array binding signal intensity,[72],22.5
same,SPOT peptide array binding signal intensity,[73],≤ 0
same,SPOT peptide array binding signal intensity,[74],26
AGKRRLPLVRFKASD,SPOT peptide array binding signal intensity,[31],384
same,SPOT peptide array binding signal intensity,[32],51.3
same,SPOT peptide array binding signal intensity,[33],226
same,SPOT peptide array binding signal intensity,[34],613
same,SPOT peptide array binding signal intensity,[35],162
same,SPOT peptide array binding signal intensity,[36],114
same,SPOT peptide array binding signal intensity,[37],146
same,SPOT peptide array binding signal intensity,[38],30.8
same,SPOT peptide array binding signal intensity,[39],68.5
same,SPOT peptide array binding signal intensity,[40],24
same,SPOT peptide array binding signal intensity,[41],44
same,SPOT peptide array binding signal intensity,[42],71
same,SPOT peptide array binding signal intensity,[43],584
same,SPOT peptide array binding signal intensity,[44],5.5
same,SPOT peptide array binding signal intensity,[45],2480
same,SPOT peptide array binding signal intensity,[46],4.5
same,SPOT peptide array binding signal intensity,[47],6.5
same,SPOT peptide array binding signal intensity,[48],478
same,SPOT peptide array binding signal intensity,[49],25.5
same,SPOT peptide array binding signal intensity,[50],5
same,SPOT peptide array binding signal intensity,[51],3
same,SPOT peptide array binding signal intensity,[52],626
same,SPOT peptide array binding signal intensity,[53],6.75
same,SPOT peptide array binding signal intensity,[54],364
same,SPOT peptide array binding signal intensity,[55],2030
same,SPOT peptide array binding signal intensity,[56],1180
same,SPOT peptide array binding signal intensity,[57],9.75
same,SPOT peptide array binding signal intensity,[58],592
same,SPOT peptide array binding signal intensity,[59],5.25
same,SPOT peptide array binding signal intensity,[60],180
same,SPOT peptide array binding signal intensity,[61],1
same,SPOT peptide array binding signal intensity,[62],67
same,SPOT peptide array binding signal intensity,[63],481
same,SPOT peptide array binding signal intensity,[64],99.5
same,SPOT peptide array binding signal intensity,[65],412
same,SPOT peptide array binding signal intensity,[66],536
same,SPOT peptide array binding signal intensity,[67],17
same,SPOT peptide array binding signal intensity,[68],354
same,SPOT peptide array binding signal intensity,[69],3.5
same,SPOT peptide array binding signal intensity,[70],1010
same,SPOT peptide array binding signal intensity,[71],42.5
same,SPOT peptide array binding signal intensity,[72],248
same,SPOT peptide array binding signal intensity,[73],4
same,SPOT peptide array binding signal intensity,[74],17.5

# Source: the supplement of paper PMC4466140
